This is part of a sample that, as a whole, favours compounds with a hit. Of some 83,000 tested, about 20% had one in any assay.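 Testing used 96-well plates and a 48-hour single-concentration exposure. Example: -40 means 40% of the starting cells died.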 A number with no mark means an inactive call. Active and inactive are the calls of the source.

This test concerns NCI-H322M lung. Nature of the test: NCI-60 one-dose screen, 48 h (100 = growth as untreated, 0 = no growth, -100 = all killed). As to conditions: 10 µM unless noted. The protocol: Growth inhibition of the NCI-H322M human Non-Small Cell Lung tumor cell line is measured as a screen for anti-cancer activity. Cells are grown in 96 well plates and exposed to the test compound for 48 hours. Compounds are tested at a single concentration, which is 10^-5 M for most compounds. The reported endpoint is percent growth (GI% or GIPRCNT), where numbers from 0 - 100% represent growth inhibition, and numbers from -100% - 0 represent cell death. For example, a value of 40 represents 60% growth inhibition. A value of 0 means no net growth occurred over the course of the experiment. A value of -40 indicates 40% of cells at the beginning of the experiment died by the end of the experiment. A value of -100 means all cells are dead at the end of the experiment.
NCI-60 Human Tumor Cell Lines Screen was performed using the standard one-dose NCI protocol, which is described in more detail at https://dtp.cancer.gov/discovery_development/nci-60/default.htm.
Compounds with GIPRCNT values below 10 were considered active. Activity score was based on GIPRCNT using the following formula: […]
Score is 0 for GIPRCNT values of 100 or above, 50 for GIPRCNT values of 0, and 100 for GIPRCNT values of -100.
For `CCC1CN2C(=N1)c1ccccc1-c1cc(Cl)ccc12` (stereo not given), the growth is 28.3%.

Consider `CCn1cc(C(=O)O)c(=O)c2cc(F)c(N3CCN(CC(=O)Nc4ccc(C(C)=O)cc4)CC3)cc21`, for which the growth is 101%.

Turning to `CC(C)(C)C(=O)Nc1nc2c(s1)CCc1ccn(S(=O)(=O)c3ccccc3)c1-2`, the growth was 83.3%.

Regarding `CN(C)c1ccc(/C=N/n2c(-c3cc(F)c(Cl)cc3Cl)nn(CN3CCOCC3)c2=S)cc1`, the growth was 94.9%.

As to `Cc1cn(C2CC(F)C(CO)O2)c(=O)[nH]c1=O` (stereo not given), the growth is 85.9%.

`COc1ccc2c(c1)C(=O)/C(=C/c1ccc(OCC(=O)c3ccc(Cl)cc3)cc1)O2`: the growth was 102%.

As for `COc1ccc2c(c1)nnc1c3cccnc3[nH]c21`, the growth was 43.3%.

With `CCOC(=O)C1CN(Cc2ccccc2)C(=O)C1=O` (stereo not given), the growth was 94.9%.

Regarding `CN[C@@H](CCCNC(N)=NC/C=C(/C)CCC=C(C)C)C(=O)N(C)[C@@H](CCCNC(N)=NCC=C(C)C)C(=O)N[C@H](C)[C@H](OS(=O)(=O)O)c1ccc(OS(=O)(=O)O)c(COS(=O)(=O)O)c1`, the growth was 102%.

On to `COC(=O)CCCNS(=O)(=O)c1cc(C(=O)Nc2ccc(NC(=O)c3cc(S(=O)(=O)NCCCC(=O)OC)c(O)c(O)c3O)cc2)c(O)c(O)c1O`, for which the growth was 89.4%.

Consider `CC(=S)Nc1ccccc1`, for which the growth was 104%.

Take `CC(C)C1(C(C)C)NC(=O)NC1=O`: the growth was 119%.

For `COc1ccc(-c2coc3c(CO)c(O)ccc3c2=O)cc1`, the growth was 52.9%.

Regarding `S=c1n(CNc2ccc(Cl)nn2)nc(-c2cc(Cl)cc(Cl)c2Cl)n1/N=C/c1ccc(Cl)cc1`, the growth was 74.9%.

On to `FC(F)(F)c1cn(CCN2CCOCC2)c2ncnc(Cl)c12`, for which the growth was 87.4%.

On to `C=C1C(=O)O[C@H]2[C@H]1CC/C(COC(=O)c1cc(OC)c(OC)c(OC)c1)=C\CC[C@@]1(C)O[C@@H]21`, for which the growth was 52.9%.

For `O=C(Nc1ccc(-n2ccc3c(NC(=O)c4ccccc4)ncnc32)cc1)Nc1cccc(Cl)c1Cl`, the growth is 43.9%.

As to `CC1(C)CC(=O)C2=C(C1)OC1=C(C(=O)CC(C)(C)C1)C2c1ccc(OCc2cn(-c3ccc(F)cc3F)nn2)cc1`, the growth is 105%.

On to `CC(=O)Oc1ccc(C(OC(C)=O)OC(C)=O)cc1`, for which the growth was 98.9%.

For `COc1ccc(NC(=O)COCCOCCNC[C@@H]2C(=O)O[C@H]3[C@H]2CC/C(COC(=O)OC/C2=C/CC[C@@]4(C)O[C@H]4[C@H]4OC(=O)[C@@H](CN(C)C)[C@@H]4CC2)=C\CC[C@@]2(C)O[C@@H]32)c(O)c1C(N)=O`, the growth was 102%.

Turning to `O=C(Nc1ccc(-n2cc(-c3ccncc3)c(-c3ccc(O)c(Cl)c3)n2)cc1)c1cc(Cl)cc(Cl)c1`, the growth is 50.1%.

Regarding `COc1cc(/C=C2/Oc3cc4occc4c(OC)c3C2=O)ccc1OCC(=O)Nc1ccncc1`, the growth is 97.3%.

Turning to `CCC(CC(C)C)Nc1ccc(NC(CC)CC(C)C)cc1` (stereo not given), the growth is 107%.

As to `O=C(Nc1ccc(-n2ccc3c(NC(=O)c4ccccc4)ncnc32)cc1)Nc1ccc(Cl)c(Cl)c1`, the growth is 21%.

Consider `CCNc1ncnc2n[nH]nc12`, for which the growth was 101%.

On to `CC(=O)O[C@@H]1[C@@H](OC(C)=O)[C@H](OC(C)=O)CO[C@H]1Nc1cccc2ccccc12`, for which the growth was 94.4%.

With `COc1ccc(Cl)cc1NC(=O)c1cc2c(n1C)-c1nc(NC(=O)C(C)(C)C)sc1CC2`, the growth was 91.3%.

As to `COc1cc2c(cc1OCCCCC(=O)Nc1ccc(-c3nc4ccccc4s3)cc1)N=C[C@@H]1CCCN1C2=O`, the growth was -0.382% (active).

Take `Nn1c(SCC(=O)Nc2cc(Cl)c(Cl)cc2Cl)nnc1-c1cc(F)c(Cl)cc1Cl`: the growth was 105%.

Take `O=C(Nc1ccc(F)cc1)Nc1ccc(Br)c(C(F)(F)F)c1`: the growth is 22%.

In the case of `COc1cccc(C2CC(c3cc(OC)c(OC)c(OC)c3)=NN2)c1` (stereo not given), the growth was 99.6%.

On to `COc1ccc(Cl)cc1NC(=O)c1cc2c([nH]1)-c1nc(NC(=O)C(C)(C)C)sc1CC2`, for which the growth is 75.5%.

Turning to `COc1ccc2c(c1)OC(N)=C(C#N)C2c1ccc(F)c(F)c1` (stereo not given), the growth was 51.4%.

Turning to `CCN(CC)CCNCC(O)Cc1ccc(OC)cc1` (stereo not given), the growth was 91.4%.

On to `O=C(c1ccccc1)[C@H]1[C@@H]2CCCN2[C@]2(C(=O)Nc3ccc(F)cc32)[C@]12C(=O)Nc1ccccc12`, for which the growth was 97%.

As to `CC(C)(C)OC(=O)N1CC(Cn2cc(C(F)(F)F)c3c(Cl)ncnc32)C1`, the growth was -90.2% (active).

`COC(=O)c1oc2c(C(C)=O)c(OCCCN(C)C)ccc2c1C`: the growth was 82.2%.

For the compound `O=S(=O)(CCN1CCOCC1)Nc1cncc(-c2ccc3ncnc(Nc4ccc(F)c(Cl)c4)c3c2)c1`, the growth was 33.8%.

`O=C(Nc1cccc([N+](=O)[O-])c1)Nc1cccc([N+](=O)[O-])c1`: the growth was 68%.

Take `CS(=O)(=O)OCC(COS(C)(=O)=O)C(c1ccccc1)c1ccccc1`: the growth was 97.9%.

These data come from PubChem BioAssay (NCI).
